Tau ThT inhib: qHTS for Inhibitors of Tau Fibril Formation, Thioflavin T Binding. Potency, µM (top dose mostly 57.4 µM), for the others: at the highest dose activity, negative = inhibition, hits mostly inhibitors. 270,000 tested, 2.1% active. recombinant tau K18 P301L, heparin-induced fibrillization, ThT fluorescence; further: potency means the concentration at half of the fitted maximal effect; nearly all actives have a fitted effect of over 55% in size
Target sequence (P10636 561-689 P618L limits assumed): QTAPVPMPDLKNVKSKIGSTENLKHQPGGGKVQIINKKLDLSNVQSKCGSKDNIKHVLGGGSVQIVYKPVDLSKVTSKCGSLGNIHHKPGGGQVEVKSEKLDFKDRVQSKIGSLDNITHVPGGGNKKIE
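Tau K18 P301L fragment (15 uM unlabeled plus 0.24 uM Alexa 594-labeled) in 100 mM sodium acetate pH 7 with compound, fibrillization induced by 20 uM heparin for 6 hr at 37 C. Thioflavin T (30 uM) added, fluorescence read after 1 hr (ex 450, em 510 nm).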
USP1 inh: Inhibitors of USP1/UAF1: Primary Screen | Potency, µM (doses to about 57.1 µM), inactives show at the top dose activity change, negative = inhibition, hits mostly inhibitors | AID 743255, 2014 | recombinant USP1/UAF1, Ub-Rhodamine cleavage fluorescence | 390,000 tested, 0.23% active | Ubiquitin carboxyl-terminal hydrolase 1 (Homo sapiens), O94782; further: potency means the concentration at half of the fitted maximal effect; nearly all actives have a fitted effect of over 60% in size
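USP1/UAF1 complex (1 nM) preincubated 15 min at room temperature with compound, then Ub-Rho substrate (150 nM final) added. Kinetic fluorescence at 480/540 nm over 6 reads at 60 s intervals; 50 mM HEPES pH 7.8, 0.5 mM EDTA, 0.1 mg/ml BSA, 1 mM TCEP, 0.01% Tween-20.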
Coupling enz: qHTS Assay for Inhibitors of Fructose-1,6-bisphosphate Aldolase from Giardia Lamblia: Coupling assay counterscreen | coupling enzyme system counterscreen, AmpLite Red fluorescence | 290,000 tested, 0.67% active | activity change, negative = inhibition, % at 58.2 µM, hits read low; in the data active means activity change below about -30%
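First, compound is pin-transferred into glyceraldehyde-3-phosphate coupling-enzyme reagent at 57.5 uM final and held 10 min at RT. Next, substrate, coupling system and AmpLite Red are added. After 20 min RT, fluorescence (525/598 nm) is read.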
Tau fibril FP: qHTS for Inhibitors of Tau Fibril Formation, Fluorescence Polarization; Microtubule-associated protein tau (Homo sapiens), P10636; K18 P301L tau heparin fibrillization, Alexa594 FP, 6 h; Potency, µM (titrated, usually from 57.7 µM), inactives show top-dose activity, negative = inhibition, actives largely listed as inhibitors; 280,000 tested, 0.39% active; AID 1468, 2008; further: potency means the concentration at half of the fitted maximal effect; nearly all actives have a fitted effect of over 55% in size
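Human K18 P301L fragment (15 uM unlabeled plus 0.24 uM Alexa 594-labeled) in 100 mM sodium acetate pH 7 with compound, aggregation induced by 20 uM heparin for 6 hr at 37 C. ThT (30 uM) added for 1 hr, then Alexa 594 FP read.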
Tau fluor counter: Counterscreen qHTS for Inhibitors of Tau Fibril Formation, Fluorescence Polarization. tau K18 P301L (four-repeat tau fragment) Alexa594 fluorescence, heparin fibrillization. Potency, µM (series often up to 57.7 µM), for the others: top-dose activity change, negative = decrease. 280,000 tested, 0.93% active. AID 1463, 2008; further: potency means the concentration at half of the fitted maximal effect; nearly all actives have a fitted effect of over 55% in size
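Human K18 P301L tau (15 uM unlabeled plus 0.24 uM Alexa 594-labeled, final) in 100 mM sodium acetate pH 7 was mixed with compound and 20 uM heparin and incubated 6 hr at 37 C.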
An asterisk follows results filed as active; ? = inconclusive; . = not tested or not shown; ! = not confirmed by another sample; [ ] = another dose, or the depositor's remark. Sampled rows, rich in hits. Any-hit rate of the full collection: about 2.3%. Unless noted, the call rests on the fitted dose curve; in most records, active means well fitted curve in the direction sought with a large enough effect; inconclusive means small, poorly fitted or top-dose-only effect, or another doubt; inactive means no such curve, though single readings can be large; an effect the other way counts as inactive or inconclusive. On the % scale 0 is the no-effect control and ±100 the full control effect.

SMILES	Tau ThT inhib	USP1 inh	Coupling enz	Tau fibril FP	Tau fluor counter
CC1=C(C#N)C(=O)N(C2CCS(=O)(=O)C2)C(=O)/C1=C\c1ccc(C)o1 (stereo not drawn)	22µM*	.	-22	?	?
COc1cc(NC(=O)c2cc3c(Cl)nc4ccccc4c3s2)cc(OC)c1OC	?	-10%	3	8%	8.9µM*[quencher]
CCOC(=O)C1=C(O)c2ccccc2C(=O)/C1=C\c1ccc(C)cc1	14µM*	?	-51*	?	-16%
Clc1ccc2c(c1)c1ccccc1n2CN1CCOCC1	23%	-4%	-21	-10%	?
CC(C)c1ccc(/C=C2\CC/C(=C\C=N\N(C)C)C2=O)cc1	3.2µM*	-22%	-3	?	-19%
COc1ccc(C(=O)Nc2ccc(N3CCN(C(=O)c4ccccc4)CC3)cc2)cc1[N+](=O)[O-]	16µM*	-3%	-2	10%	?
O=C(N/N=C/c1cccc(OCc2ccccc2)c1)c1cccs1	?	-12%	1	?	25µM*[quencher]
O=C(Cn1cc(S(=O)(=O)N2CCN(c3ccccc3F)CC2)c2ccccc2c1=O)Nc1cccc(C(F)(F)F)c1	4%	-24%	.	14µM*	-25%
O=C(c1ccccc1)c1coc2ccc(O)c(Cl)c12	8%	-2%	2	5%	-12%
C[C@H](CO)N1C[C@H](C)[C@@H](CN(C)Cc2ccncc2)Oc2c(NS(=O)(=O)c3cn(C)cn3)cccc2C1=O	.	-27%	.	.	.
COc1ccc(Cc2nnc(N=Nc3c(O)[nH]c4ccc(Br)cc34)[nH]c2=O)cc1	16µM*	3%	3	1%	-27%
C/C(=N\NC(=O)c1ccc(O)cc1)c1ccc(N2CCOCC2)cc1	?	-16%	-1	-6%	-3%
CCc1ccc(C2NC(=O)c3[nH]nc(-c4cccc(OC)c4)c32)cc1 (stereo not drawn)	-5%	-26%	.	-4%	-15%
COc1ccc(N2CCN(c3n[nH]c(N)n3)CC2)cc1	-2%	-6%	-3	4%	-4%
CC(=O)c1ccc(NC(=O)Cn2c(=O)cc(C)c3c(C)nn(-c4cccc(F)c4)c32)cc1	-16%	-10%	.	?	-25%
O=[N+]([O-])c1cc(/C=N\Nc2nc(-c3ccccc3)cs2)ccc1O	3.2µM*	-19%	2	?	10µM*[quencher]
COc1cccc(OCc2cc(/C=N/Nc3ccc(C(=O)O)cc3)ccc2OC)c1	?	?	2	4%	11µM*[quencher]
Cc1cccc(N2CCN(CCCNC(=O)c3sc4ncccc4c3-n3cccc3)CC2C)c1 (stereo not drawn)	-4%	-23%	.	-2%	-5%
COCC(=O)N[C@@H]1c2ccccc2CC[C@@H]1OCc1ccccc1	.	-16%	.	.	.
COc1cc(CNCCO)ccc1OCCc1ccccc1	.	-20%	-2	.	.
CC(=O)Cc1cc(O)c2ccccc2c1OC(=O)c1ccccc1	-13%	-16%	-20	0%	?
COc1cc(Cl)cc2c1Sc1ccccc1/C2=C/CCN(C)C	?	-3%	0	5%	-18%
Cc1ccc(NS(=O)(=O)c2ccc3nc(-c4ccccc4)[nH]c3c2)c(Br)c1	8%	-14%	.	?	?
O=C(CSc1nc(-c2ccc(F)cc2)[nH]c1-c1ccc(F)cc1)Nc1ccc2c(c1)OCO2	?	-20%	.	?	?
COc1ccc2ccc3c(c2c1)N=CC1(O3)N(C)c2ccccc2C1(C)C (stereo not drawn)	10µM*	?	2	22µM*	?
SMILES	Tau ThT inhib	USP1 inh	Coupling enz	Tau fibril FP	Tau fluor counter
CCN(Cc1ccccc1)c1ccc(/C=N/NS(=O)(=O)c2cccc([N+](=O)[O-])c2)cc1	?	-6%	1	18%	7.9µM*[quencher]
C/C(CC(=O)Nc1cccc(Cl)c1Cl)=N\NC(=O)C(=O)N1CCCC1	.	-18%	0	.	.
O=C(NNc1ccccc1Br)C(O)(c1cccc(C(F)(F)F)c1)c1cccc(C(F)(F)F)c1	1%	-18%	-7	?	?
Nc1c(C(=O)Nc2ccc(Br)cc2)sc2nc(-c3ccncc3)ccc12	?	-20%	.	3%	?
O=c1c(O)c(-c2ccc(O)c(O)c2)oc2c(OC3OC(CO)C(O)C(O)C3O)c(O)cc(O)c12 (stereo not drawn)	14µM*	.	4	?	-28%
CCOC(=O)c1c(-c2ccccc2)csc1NC(=O)c1nc(SCC)ncc1Cl	-15%	-29%	.	-15%	-22%
CCCN(Cc1ccc(N(C)C)cc1)CC1CC1	-11%	-16%	-50*	-6%	-9%
CN(C)c1ccc(N=Nc2ccccc2Br)cc1	.	-4%	0	.	.
COc1ccc(CNC(=O)Cn2c(=O)n3nc(-c4cccc(F)c4)nc3c3ccccc32)cc1OC	-2%	9%	.	-15%	-9%
COc1cccc(/C=N/Nc2snc(SC)c2C#N)c1	?	5%	-2	5%	?
Brc1ccc(-c2csc(NC3=NCCCCC3)n2)cc1	-18%	-25%	1	4%	-1%
O=C1/C(=C\c2ccc3c(c2)OCO3)CCC/C1=C/c1ccc2c(c1)OCO2	4.5µM*	-12%	-1	-7%	-23%
O=C1c2ccccc2C(=O)C12OC2c1cccc2ccccc12 (stereo not drawn)	2.5µM*	14µM*	-58*	4.5µM*	-13%
CCOc1ccc(C(=O)NCCSc2c(C)[nH]c3ccccc23)cc1OCC	?	-8%	.	?	14µM*[quencher]
NS(=O)(=O)c1cc(C(=O)NCC2CCCCC2)ccc1Cl	.	-14%	1	.	.
Cc1cc(-c2ccc(N=Nc3ccc4c(S(=O)(=O)O)cc(S(=O)(=O)O)c(N)c4c3O)c(C)c2)ccc1N=Nc1ccc2c(S(=O)(=O)O)cc(S(=O)(=O)O)c(N)c2c1O	1.4µM*	.	-38*	3.2µM*	0.79µM*[quencher]
CC1=CN2C(=N)/C(=C/c3ccc([N+](=O)[O-])o3)C(=O)N=C2S1	13µM*	?	-32*	?	?
CC(=O)OC1CC2C(C)(C)C(O)CCC2(C)C2CC[C@]3(C)C(=CC(=O)OC3c3ccoc3)C12C (stereo partly drawn)	-4%	.	3	-1%	-7%
C=CCOc1ccc(/C=C/C(=O)OCC(=O)NCc2cccs2)cc1	.	-9%	.	.	.

High-throughput results as filed in PubChem.
